Screening data (PubChem BioAssay)
A selection: hits, their analogues and other compounds. The true share with any hit is near 2.6%.
TCR activator: activators of T cell receptors. primary human leukocytes, anti-CD3, IL-2 HTRF, 48 h. Potency, µM (top dose mostly 9.22 µM), for inactives: top-dose activation of IL-2 secretion, hits mostly activators. 330,000 tested, under 10 active; note: % of control where 0% means no effect
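Primary human leukocytes receive a-CD3 beads and test compound and are incubated 48 hr. Secreted IL-2 is then assayed by HTRF, measuring 665nm acceptor emission after 320nm excitation of the europium donor.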
Nrf2 activator: activators of Nrf2 (ARE) signaling. AREc32 ARE-luciferase reporter (MCF7-derived line), luminescence, 24 h. Potency, µM (titrated, usually from 46.1 µM), for inactives: at the top dose activation, actives largely listed as activators. 410,000 compounds, 0.31% hits. AID 624171; note: potency is the fitted concentration of half-maximal effect; % of control where 0% means no effect; nearly all actives have a fitted effect of over 65% in size
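Nrf2 activation is followed as ARE-luciferase induction in the AREc32 line after one day of compound treatment; luminescence is read with Steady-Glo.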
CCT modulator: changes cytosolic chaperonin activity | purified chaperonin ATPase assay, HTRF ADP detection, 30 min | activity change, % (no concentration beside the values), hits read low | 360,000 compounds, 0.3% hits | AID 651819; in the data active = activity change below about -30%; note: % is set by controls: 0 for no effect and ±100 for the full control effect
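TRiC (40 or 20 nM final, by batch activity) in 30 mM Tris pH 7.4, 100 mM KCl, 5 mM MgCl2, 1 mM DTT was treated with compound at 76 uM single dose, then 10 uM ATP, 30 min at 37 °C. ADP was read by HTRF Transcreener.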
Nrf2 block: inhibitors of Nrf2 signaling | A549 ARE-Fluc reporter, luciferase luminescence, 18-24 h | Potency, µM (series often up to 46 µM), without a hit: at the top dose activity change, negative = inhibition, usual class: inhibitors | 360,000 compounds, 2.1% hits | AID 504444; note: potency is the fitted concentration of half-maximal effect; % is set by controls: 0 for no effect and ±100 for the full control effect; nearly all actives have a fitted effect of over 60% in size
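A549 ARE_Fluc cells, 5000/well, 5% FBS OPTI-MEM; compounds in dose-response, 18-24 h at 37 °C/5% CO2; CellTiter-Fluor viability read (Ex 405/Em 525), then BugLite luciferase luminescence = Nrf2 activity.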
A549 tox: kills or reduces viability of A549 cells in Nrf2 counter-screen | A549 ARE-Fluc cells, CellTiter-Fluor viability, 18-24 h | Potency, µM (series often up to 46 µM), for inactives: at the highest dose activity change, negative = cytotoxicity, actives largely listed as inhibitors | 390,000 compounds, 0.16% hits; note: potency is the fitted concentration of half-maximal effect; % is set by controls: 0 for no effect and ±100 for the full control effect
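A549 ARE-Fluc cells in 5% FBS OPTI-MEM, 5000 cells/well, rested 2 h then exposed to compounds in concentration-response for 18-24 h at 37 °C. Viability by CellTiter-Fluor fluorescence (Ex 405/Em 525) after 30 min; luciferase luminescence (BugLite, 15 min, RT) read afterwards.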
A-T KAP1 phos: potential ataxia-telangiectasia treatment | F2112 A-T fibroblasts, KAP-1 phosphorylation AlphaLISA; neocarzinostatin DNA damage 30 min before lysis | Potency, µM (titrated, usually from 57.5 µM), without a hit: at the top dose activation, usual class: activators | 320,000 compounds, 0.19% hits | AID 485349; note: potency is the fitted concentration of half-maximal effect; % of control where 0% means no effect; nearly all actives have a fitted effect of over 45% in size
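ATM-like activity read as KAP-1 phosphorylation via AlphaLISA donor/acceptor antibody pairs after lysis and 6 hr at 25C. Cells were ATM-null patient fibroblasts (F2112, hTERT), dosed 60 min, then exposed to the DSB inducer NCS for 30 min.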
Active calls of the source: *; u = inconclusive; x = not tested or not shown; [ ] = remark or other dose. Unless noted, calls come from the whole dose curve; as a rule, active = well fitted curve in the direction sought with a large enough effect; inconclusive = small, poorly fitted or top-dose-only effect, or another doubt; inactive = no such curve, though single readings can be large; an effect the other way counts as inactive or inconclusive.

SMILES	TCR activator	Nrf2 activator	CCT modulator	Nrf2 block	A549 tox	A-T KAP1 phos
Cc1sc(N2C(=O)C3C(C2=O)[C@H]2C=C[C@@H]3C2)c(C#N)c1C (stereo not given in full)	6%	0%	0	-3%	-2%	23%
COc1ccc(OCc2nnc(SCC(=O)N3CCCc4ccccc43)n2-c2ccc(C)cc2)cc1	-1%	2%	0	23µM*	u	1%
Cc1nn(CCC(=O)N2CCN(S(=O)(=O)c3ccc(Cl)cc3)CC2)c(C)c1C	4%	0%	0	-14%	2%	2%
CCOC(=O)/C(C#N)=C1/C=C(C)NC(c2ccccc2O)=N1	x	0%	0	13µM*	-4%[1.84 µM]	10%
O=C(NC1CCS(=O)(=O)C1)C1CCCC1 (stereo not given)	3%	0%	-1	4%	1%	-1%
COc1cccc(C(=O)Nc2c(C(=O)N3CCN(c4ccc(F)cc4)CC3)oc3ccccc23)c1	x	0%	x	u	10%	x
CC(=O)OC[C@]12CC[C@H]3[C@@](C)(CC[C@H]4C(C)(C)CCC[C@]34C)[C@@H]1C[C@H](C1=CC(=O)O[C@H]1OC(C)=O)O2	x	x	x	x	x	35µM*
CC(=O)c1ccc(NC(=O)C2CCN(c3nnc(C)c4c(C)n(-c5ccccc5)nc34)CC2)cc1	x	-1%	x	u	-23%	x
Cc1ccc(NC(=O)c2nc(S(C)(=O)=O)ncc2N(Cc2ccc(C(C)(C)C)cc2)Cc2ccco2)cc1C	x	0%	x	1%	12%	x
COc1ccc2cc(S(=O)(=O)c3ccccc3)c(=O)oc2c1	1%	u	-1	-16%	2%	-5%
Cc1cc(NC(=O)CS(=O)(=O)c2cn(Cc3cccc(F)c3)c3ccccc23)no1	0%	1%	-3	23µM*	u	0%
CCOC(=O)C1(CCOC)CCN(C/C=C/c2ccccc2OC)CC1	1%	1%	1	u	-2%	x
COC(=O)c1ccccc1NC(=O)c1ncoc1-c1ccco1	x	1.1µM*	x	x	5%	x
Cc1cccc(OCCn2c(-c3ccc(Cl)cc3)nc3ccccc3c2=O)c1C	x	4%	x	16%	4%	x
Cc1ccc(S(=O)(=O)N(CC(=O)NCCc2ccc(Cl)cc2)c2ccccc2C)cc1	x	-1%	x	26µM*	u	x
Cc1cc(NC(=O)c2ccccc2)c(Cl)cc1N	-5%	-3%	2	8.2µM*	1%	-6%
CCc1ccc(CNC(=O)c2cc3c(C)nc4ccccc4c3o2)cc1	4%	3%	-2	15µM*	-25%	1%
COc1ccc(C(=O)N=c2nc(-c3ccccc3)n(-c3ccccc3)s2)cc1	x	x	x	8%	12%	x
CCOC(=O)C1CCN(C(=O)c2cc3cc(Cl)ccc3[nH]2)CC1	-1%	4%	-1	23%	-1%	7.9µM*
COc1ccccc1NS(=O)(=O)c1cc([N+](=O)[O-])ccc1N/N=C/c1c(C)[nH]c2ccccc12	0%	7%	-2	u	u	0%
